# From ChEMBL document CHEMBL1961873, “Compounds: GSK PKIS; Assays: Nanosyn kinase panel” (2012)
# Experiments:
# [1] = target: T1, 3-phosphoinositide-dependent protein kinase 1 (Homo sapiens) (UniProt O15530); conditions: at 0.1 µM;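 note: values are mean inhibition of PDK1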
# T1 sequence (whole entry): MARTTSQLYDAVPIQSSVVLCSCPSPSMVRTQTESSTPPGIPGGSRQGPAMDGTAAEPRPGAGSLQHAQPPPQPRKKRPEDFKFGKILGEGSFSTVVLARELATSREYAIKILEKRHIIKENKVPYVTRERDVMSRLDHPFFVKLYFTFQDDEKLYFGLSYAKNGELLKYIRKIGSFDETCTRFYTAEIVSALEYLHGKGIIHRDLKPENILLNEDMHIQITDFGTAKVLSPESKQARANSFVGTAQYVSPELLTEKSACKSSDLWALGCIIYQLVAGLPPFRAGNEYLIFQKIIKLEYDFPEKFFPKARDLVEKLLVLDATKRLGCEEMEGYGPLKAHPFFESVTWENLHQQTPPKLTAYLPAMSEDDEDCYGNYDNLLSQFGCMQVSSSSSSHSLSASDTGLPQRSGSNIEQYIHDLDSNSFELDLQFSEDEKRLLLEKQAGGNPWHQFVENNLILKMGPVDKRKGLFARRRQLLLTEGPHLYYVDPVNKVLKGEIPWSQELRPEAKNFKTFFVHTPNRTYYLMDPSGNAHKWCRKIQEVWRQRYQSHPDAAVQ
# [2] = target: cAMP-dependent protein kinase catalytic subunit alpha (Homo sapiens) (UniProt P17612); conditions: at 0.1 µM
# [3] = target: cAMP-dependent protein kinase catalytic subunit alpha (Homo sapiens) (UniProt P17612); conditions: at 1 µM
# [4] = target: Protein kinase C alpha type (Homo sapiens) (UniProt P17252); conditions: at 0.1 µM
# [5] = target: Protein kinase C alpha type (Homo sapiens) (UniProt P17252); conditions: at 1 µM
# [6] = target: Protein kinase C beta type (Homo sapiens) (UniProt P05771); conditions: at 0.1 µM
# Protein kinase C beta type (Homo sapiens), sequence (P05771 2-671 limits assumed): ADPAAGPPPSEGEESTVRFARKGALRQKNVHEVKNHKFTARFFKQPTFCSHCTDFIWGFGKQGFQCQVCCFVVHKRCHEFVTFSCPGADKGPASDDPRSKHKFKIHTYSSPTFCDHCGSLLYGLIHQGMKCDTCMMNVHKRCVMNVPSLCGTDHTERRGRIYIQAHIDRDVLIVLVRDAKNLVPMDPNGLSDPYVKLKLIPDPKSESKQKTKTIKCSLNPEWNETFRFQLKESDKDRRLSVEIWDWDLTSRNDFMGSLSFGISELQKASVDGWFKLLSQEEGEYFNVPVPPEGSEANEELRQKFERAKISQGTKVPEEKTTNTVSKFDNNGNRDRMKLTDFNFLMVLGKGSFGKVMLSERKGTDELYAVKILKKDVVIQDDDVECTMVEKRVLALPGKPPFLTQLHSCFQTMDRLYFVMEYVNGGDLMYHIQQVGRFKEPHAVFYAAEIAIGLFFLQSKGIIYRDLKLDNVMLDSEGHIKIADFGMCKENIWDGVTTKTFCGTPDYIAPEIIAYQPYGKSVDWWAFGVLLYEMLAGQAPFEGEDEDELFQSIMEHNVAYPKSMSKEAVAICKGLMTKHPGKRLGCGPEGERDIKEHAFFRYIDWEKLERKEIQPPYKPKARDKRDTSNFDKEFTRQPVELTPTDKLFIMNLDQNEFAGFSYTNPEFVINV
# [7] = target: Protein kinase C beta type (Homo sapiens) (UniProt P05771); conditions: at 1 µM
# [8] = target: Protein kinase C eta type (Homo sapiens) (UniProt P24723); conditions: at 0.1 µM
# Protein kinase C eta type (Homo sapiens), sequence (P24723 whole entry): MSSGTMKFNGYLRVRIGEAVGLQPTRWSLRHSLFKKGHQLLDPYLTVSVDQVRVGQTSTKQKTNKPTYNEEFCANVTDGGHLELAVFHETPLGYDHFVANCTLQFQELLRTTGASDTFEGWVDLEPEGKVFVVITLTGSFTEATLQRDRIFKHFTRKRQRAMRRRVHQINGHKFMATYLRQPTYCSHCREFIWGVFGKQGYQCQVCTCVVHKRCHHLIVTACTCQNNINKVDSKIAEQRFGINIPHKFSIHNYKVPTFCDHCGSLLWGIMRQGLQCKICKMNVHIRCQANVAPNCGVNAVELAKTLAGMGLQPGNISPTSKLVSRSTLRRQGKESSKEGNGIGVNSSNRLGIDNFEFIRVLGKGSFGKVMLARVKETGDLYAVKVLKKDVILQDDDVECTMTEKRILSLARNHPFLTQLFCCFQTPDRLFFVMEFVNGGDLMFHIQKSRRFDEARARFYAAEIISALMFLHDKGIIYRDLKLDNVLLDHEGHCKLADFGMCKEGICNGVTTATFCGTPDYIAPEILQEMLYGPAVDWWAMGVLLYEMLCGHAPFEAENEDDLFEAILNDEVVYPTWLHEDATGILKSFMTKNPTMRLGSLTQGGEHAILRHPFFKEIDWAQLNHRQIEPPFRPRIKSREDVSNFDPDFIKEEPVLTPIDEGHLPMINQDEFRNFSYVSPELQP
# [9] = target: Protein kinase C eta type (Homo sapiens) (UniProt P24723); conditions: at 1 µM
# [10] = target: Protein kinase C gamma type (Homo sapiens) (UniProt P05129); conditions: at 0.1 µM;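 note: values are mean percent inhibition of PKC gamma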
SMILES,inhibition [1],inhibition [2],inhibition [3],inhibition [4],inhibition [5],inhibition [6],inhibition [7],inhibition [8],inhibition [9],inhibition [10]
COc1cccc(-n2cnc3c(N/N=C/c4ccncc4)ncnc32)c1,0.77%,-1.92%,0.18%,-2.58%,-3.28%,3.24%,5.82%,3.47%,0.69%,0.93%
Fc1ccc(-c2c(-c3ccncc3)nc3n2CCS3)cc1,2.05%,-0.65%,13.2%,-2.65%,-2.48%,2.56%,15.9%,-2.42%,7.59%,1%
Fc1ccc(-c2nc3n(c2-c2ccncc2)CCS3)cc1,1.88%,-0.98%,0.45%,-2.53%,-1.43%,0.64%,9.28%,4.25%,4.84%,2.76%
CCS(=O)(=O)c1ccc(OC)c(Nc2ncc(-c3ccccc3Cl)o2)c1,4.14%,1.17%,1.75%,0.48%,1.87%,0.67%,0.07%,0.14%,0.6%,-2.72%
CS(=O)(=O)CCNCc1ccc(-c2ccc3ncnc(Nc4ccc(OCc5ccccc5)c(Br)c4)c3c2)o1,2.06%,-1.58%,-1.94%,-3.83%,-2.95%,0.95%,-0.59%,5.37%,5.42%,0.5%
COc1ccc2cc(-c3c(-c4ccncc4)nc(-c4ccc([S+](C)[O-])cc4C)n3C)ccc2c1 (stereo not given),0.48%,2.01%,21.8%,0.33%,1.35%,2.04%,13%,0.16%,0.69%,-0.82%
Fc1ccc(-c2ncn(C3CCNCC3)c2-c2ccnc(Oc3ccc4c(c3)OCO4)n2)cc1,-1.49%,6.76%,37.9%,1.59%,3.68%,1.12%,8.79%,7.87%,4.75%,0.91%
c1ccc(Oc2ccc(Nc3ncc(-c4ccccc4)o3)cc2)cc1,3.8%,1.26%,5.43%,1.03%,1.47%,1.14%,0.76%,-1.38%,-0.47%,1.13%
C/C(Nc1ccc(S(N)(=O)=O)cc1)=C1/C(=O)Nc2ccccc21,6.52%,-1.19%,2.61%,0.02%,0.38%,-0.26%,1.85%,-1.23%,-1.17%,-3.82%
COc1cc(N2CCN(C(C)C)CC2)ccc1Nc1nc(Nc2ccc(F)cc2C(=O)NC[C@@H](O)CO)c2cc[nH]c2n1,-0.19%,-1.57%,0.73%,-2.86%,-2.46%,1.6%,4.35%,4.05%,7.17%,-2.06%
COc1ccc2ncn(-c3cc(O[C@H](C)c4ccccc4Cl)c(C(N)=O)s3)c2c1,0.22%,-1.47%,-1%,-2.81%,-1.38%,1.09%,2.58%,5.09%,3.95%,0.98%
COC(=O)Nc1nc2ccc(Sc3ccc(NC(=O)Nc4cc(C(F)(F)F)ccc4F)cc3)cc2[nH]1,1.38%,-0.04%,2.01%,0.22%,0.15%,0.84%,0.31%,-1.46%,0.54%,2.88%
COc1ccc2cc(-c3c(-c4ccncc4)nc(-c4ccc(S(C)(=O)=O)cc4C)n3C)ccc2c1,0.71%,8.44%,29.8%,1.11%,6.73%,2.3%,14.5%,7.27%,7.65%,2.09%
Nc1nccc(-c2c(-c3ccc(F)cc3)ncn2C2CCC(O)CC2)n1 (stereo not given),0.39%,4.16%,48.4%,0.74%,10.2%,3.05%,20.3%,-3.17%,-1.04%,-3.99%
CNC(=O)c1cncc(/C=C/c2c(C)cccc2C)c1,2.19%,-2.91%,-3.45%,-2.57%,-1.89%,1.56%,-0.29%,3.75%,1.62%,-0.51%
COc1cc(C)c(N(C)C(=O)CN(C)C)cc1Nc1nc(Nc2cccc(F)c2C(N)=O)c2cc[nH]c2n1,3.26%,-0.93%,-3.21%,-3%,-2.59%,1.6%,-0.89%,4.46%,1.91%,2.63%
COc1ccc(C2=C(N3CCc4ccccc43)C(=O)NC2=O)cc1,4.19%,1.7%,1.99%,1.46%,3.07%,1.02%,2.88%,2.61%,6.52%,4.16%
